PubChem BioAssay (NCI)
Compounds without any hit were thinned out: in the full panel of roughly 79,000, 15% have a hit. A number with no mark means an inactive call. Active and inactive are the calls of the source. Cut-off read from the data, not from the text of the source: active = growth inhibition above about 70%; inactive = the rest.

Tests used:
[1] = NCI Yeast Anticancer Drug Screen. Data for the wt1 strain (AID 149);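 note: 0% = growth of vehicle-treated wt1 cultures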; conditions: S. cerevisiae wt1 strain (SPY 50644) growth inhibition, hits give high values
Method in brief: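 Vehicle-normalised growth inhibition; strain wt1; compound exposure.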

[2] = NCI Yeast Anticancer Drug Screen. Data for the rad50EPP+ strain (AID 151);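 note: 0% = growth of vehicle-treated control cultures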; conditions: S. cerevisiae rad50 mutant strain, hits give high values
Method in brief: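 Growth inhibition read against vehicle controls in rad50EPP+ yeast, a strain altered in DNA damage repair, after compound exposure.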

[3] = NCI Yeast Anticancer Drug Screen. Data for the mgt1 strain (AID 153); conditions: S. cerevisiae mgt1 mutant growth inhibition, hits give high values
Method in brief: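 mgt1 yeast grown with test compound; read-out is growth inhibition versus vehicle-treated cultures.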

[4] = NCI Yeast Anticancer Drug Screen. Data for the rad50 strain (AID 155);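 note: 0% = growth of vehicle-only cultures of the same strain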; conditions: S. cerevisiae rad50 strain growth inhibition, hits give high values
Method in brief: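 A DNA repair-deficient yeast mutant serves as the test organism; compound-induced growth inhibition is calculated against vehicle-treated cells.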

[5] = NCI Yeast Anticancer Drug Screen. Data for the mec2-1 strain (AID 157); conditions: S. cerevisiae mec2-1 strain, hits give high values
Method in brief: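 Yeast mec2-1 mutant treated with compound. Readout: growth inhibition vs vehicle controls.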

[6] = NCI Yeast Anticancer Drug Screen. Data for the rad14 strain (AID 159);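 note: 0% = growth of vehicle-treated control cultures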; conditions: S. cerevisiae rad14 strain growth inhibition, hits give high values
Method in brief: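 Vehicle-treated cultures served as the baseline for growth inhibition of a DNA repair-mutant yeast strain exposed to each compound.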

[7] = NCI Yeast Anticancer Drug Screen. Data for the sgs1 mgt1 strain (AID 161);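 note: 0% = growth of cultures given vehicle only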; conditions: S. cerevisiae sgs1 mgt1 strain, hits give high values
Method in brief: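 Inhibition of yeast growth, normalised to vehicle-treated controls, is reported for a strain bearing genetic alterations in DNA damage repair.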

[8] = NCI Yeast Anticancer Drug Screen. Data for the CLN2oe strain (AID 163);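 note: 0% = growth of vehicle-only control cultures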; conditions: S. cerevisiae CLN2oe strain, hits give high values
Method in brief: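 Read-out: yeast growth inhibition, expressed relative to vehicle-only controls. The strain bears an engineered cell-cycle alteration.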

[9] = NCI Yeast Anticancer Drug Screen. Data for the cln2 rad14 strain (AID 165);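 note: 0% = growth equal to vehicle treated cultures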; conditions: S. cerevisiae cln2 rad14 strain, hits give high values
Method in brief: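 cln2 rad14 yeast strain; compound exposure; growth inhibition read vs vehicle controls.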

[10] = NCI Yeast Anticancer Drug Screen. Data for the bub3 strain (AID 167); conditions: S. cerevisiae bub3 mutant strain, hits give high values
Method in brief: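 Inhibition values come from growth of compound-treated mutant yeast normalised to vehicle-treated controls.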

[11] = NCI Yeast Anticancer Drug Screen. Data for the wt2 strain (AID 169);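 note: 0% = growth of vehicle-treated yeast cultures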; conditions: S. cerevisiae wt2 strain growth inhibition, hits give high values
Method in brief: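 Read-out: growth inhibition versus vehicle-treated control cultures after compound exposure of the yeast strain.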

[12] = NCI Yeast Anticancer Drug Screen. Data for the mlh1 strain (AID 171);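 note: 0% = growth of vehicle-treated control cultures of the same strain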; conditions: S. cerevisiae mlh1 strain growth inhibition, hits give high values
Method in brief: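 Read-out: growth inhibition versus vehicle controls. Strain: engineered yeast with a defined DNA repair or cell cycle defect, compound-treated.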

[13] = NCI Yeast Anticancer Drug Screen. Data for the sgs1 strain (AID 173);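 note: 0% = growth of vehicle-only control cultures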; conditions: S. cerevisiae sgs1 mutant, hits give high values
Method in brief: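 Read-out: yeast growth inhibition relative to vehicle controls, following compound exposure of a strain with a defined DNA repair/cell cycle alteration.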

[14] = NCI Yeast Anticancer Drug Screen. Data for the mlh1 rad18 strain (AID 175); conditions: S. cerevisiae mlh1 rad18 strain growth inhibition, hits give high values
Method in brief: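 Yeast w/ defined DNA-repair lesions; compound exposure; growth vs vehicle controls → % inhibition.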

[15] = NCI Yeast Anticancer Drug Screen. Data for the rad18 strain (AID 177); conditions: S. cerevisiae rad18 mutant growth inhibition, hits give high values
Method in brief: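 Readout: growth inhibition vs vehicle controls. Cells: genetically altered yeast strain, DNA repair defect.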

[16] = NCI Yeast Anticancer Drug Screen. Data for the rad52 strain (AID 147);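 note: 0% = growth of vehicle-treated control cultures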; conditions: S. cerevisiae rad52 mutant growth inhibition, hits give high values
Method in brief: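 Read-out: growth inhibition versus vehicle-treated controls. Cells were a DNA repair-deficient yeast strain treated with compounds.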

[17] = at 5.0 µM (retest, dose inferred, filed as 0.5)
[18] = at 50.0 µM (retest, dose inferred, filed as 5.0)

O=C(CCCN1CCC2(CC1)OC(=O)N(c1ccccc1)C2=O)c1ccccc1
growth inhibition ([1]; at 1.2 µM): 43% | growth inhibition ([1]; at 3.7 µM): 45% | growth inhibition ([1]; at 11.0 µM): 53% | growth inhibition ([1]; at 33.0 µM): 52% | growth inhibition ([1]; at 100.0 µM): 63% | growth inhibition ([2]; at 1.2 µM): 44% | growth inhibition ([2]; at 3.7 µM): 29% | growth inhibition ([2]; at 11.0 µM): 33% | growth inhibition ([2]; at 33.0 µM): 26% | growth inhibition ([2]; at 100.0 µM): 26% | growth inhibition ([3]; at 1.2 µM): 29% | growth inhibition ([3]; at 3.7 µM): 44% | growth inhibition ([3]; at 11.0 µM): 56% | growth inhibition ([3]; at 33.0 µM): 65% | growth inhibition ([3]; at 100.0 µM): 74% (active) | growth inhibition ([4]; at 1.2 µM): 31% | growth inhibition ([4]; at 3.7 µM): 50% | growth inhibition [4, 17]: 31% | growth inhibition ([4]; at 11.0 µM): 60% | growth inhibition ([4]; at 33.0 µM): 65% | growth inhibition [4, 18]: 64% | growth inhibition ([4]; at 50.0 µM): 83.9% (active) | growth inhibition ([4]; at 100.0 µM): 67% | growth inhibition ([5]; at 1.2 µM): 44% | growth inhibition ([5]; at 3.7 µM): 45% | growth inhibition [5, 17]: 37% | growth inhibition ([5]; at 11.0 µM): 60% | growth inhibition ([5]; at 33.0 µM): 61% | growth inhibition [5, 18]: 60% | growth inhibition ([5]; at 50.0 µM): 47.2% | growth inhibition ([5]; at 100.0 µM): 59% | growth inhibition ([6]; at 1.2 µM): 53% | growth inhibition ([6]; at 3.7 µM): 63% | growth inhibition ([6]; at 11.0 µM): 74% (active) | growth inhibition ([6]; at 33.0 µM): 79% (active) | growth inhibition ([6]; at 100.0 µM): 90% (active) | growth inhibition [7, 17]: 48% | growth inhibition [7, 18]: 69% | growth inhibition ([7]; at 50.0 µM): 85.9% (active) | growth inhibition ([8]; at 1.2 µM): 45% | growth inhibition ([8]; at 3.7 µM): 63% | growth inhibition ([8]; at 11.0 µM): 72% (active) | growth inhibition ([8]; at 33.0 µM): 71% (active) | growth inhibition ([8]; at 100.0 µM): 76% (active) | growth inhibition [9, 17]: 64% | growth inhibition [9, 18]: 85% (active) | growth inhibition ([9]; at 50.0 µM): 65% | growth inhibition ([10]; at 1.2 µM): 20% | growth inhibition ([10]; at 3.7 µM): 29% | growth inhibition [10, 17]: 53% | growth inhibition ([10]; at 11.0 µM): 35% | growth inhibition ([10]; at 33.0 µM): 38% | growth inhibition [10, 18]: 67% | growth inhibition ([10]; at 50.0 µM): 79.4% (active) | growth inhibition ([10]; at 100.0 µM): 50% | growth inhibition ([11]; at 1.2 µM): 7% | growth inhibition ([11]; at 3.7 µM): 24% | growth inhibition ([11]; at 11.0 µM): 32% | growth inhibition ([11]; at 33.0 µM): 38% | growth inhibition ([11]; at 100.0 µM): 40% | growth inhibition ([12]; at 1.2 µM): 35% | growth inhibition ([12]; at 3.7 µM): 66% | growth inhibition ([12]; at 11.0 µM): 71% (active) | growth inhibition ([12]; at 33.0 µM): 70% (active) | growth inhibition ([12]; at 100.0 µM): 73% (active) | growth inhibition ([13]; at 1.2 µM): 53% | growth inhibition ([13]; at 3.7 µM): 67% | growth inhibition ([13]; at 11.0 µM): 71% (active) | growth inhibition ([13]; at 33.0 µM): 72% (active) | growth inhibition ([13]; at 100.0 µM): 75% (active) | growth inhibition [14, 17]: 23% | growth inhibition [14, 18]: 78% (active) | growth inhibition ([14]; at 50.0 µM): 72.9% (active) | growth inhibition ([15]; at 1.2 µM): 63% | growth inhibition ([15]; at 3.7 µM): 70% (active) | growth inhibition ([15]; at 11.0 µM): 78% (active) | growth inhibition ([15]; at 33.0 µM): 80% (active) | growth inhibition ([15]; at 100.0 µM): 77% (active)

O=C1C=CC(=O)N1c1ccc(Br)cc1Cl
growth inhibition ([16]; at 1.2 µM): 91% (active) | growth inhibition ([16]; at 3.7 µM): 101% (active) | growth inhibition ([16]; at 11.0 µM): 99% (active) | growth inhibition ([16]; at 33.0 µM): 99% (active) | growth inhibition ([16]; at 100.0 µM): 99% (active) | growth inhibition ([1]; at 1.2 µM): 95% (active) | growth inhibition ([1]; at 3.7 µM): 101% (active) | growth inhibition ([1]; at 11.0 µM): 99% (active) | growth inhibition ([1]; at 33.0 µM): 99% (active) | growth inhibition ([1]; at 100.0 µM): 98% (active) | growth inhibition ([2]; at 1.2 µM): 90% (active) | growth inhibition ([2]; at 3.7 µM): 102% (active) | growth inhibition ([2]; at 11.0 µM): 100% (active) | growth inhibition ([2]; at 33.0 µM): 99% (active) | growth inhibition ([2]; at 100.0 µM): 99% (active) | growth inhibition ([4]; at 1.2 µM): 99% (active) | growth inhibition ([4]; at 3.7 µM): 101% (active) | growth inhibition [4, 17]: 15% | growth inhibition ([4]; at 11.0 µM): 100% (active) | growth inhibition ([4]; at 33.0 µM): 100% (active) | growth inhibition [4, 18]: 51% | growth inhibition ([4]; at 50.0 µM): 92.2% (active) | growth inhibition ([4]; at 100.0 µM): 99% (active) | growth inhibition ([5]; at 1.2 µM): 97% (active) | growth inhibition ([5]; at 3.7 µM): 101% (active) | growth inhibition [5, 17]: 44% | growth inhibition ([5]; at 11.0 µM): 100% (active) | growth inhibition ([5]; at 33.0 µM): 99% (active) | growth inhibition [5, 18]: 42% | growth inhibition ([5]; at 50.0 µM): 93.7% (active) | growth inhibition ([5]; at 100.0 µM): 99% (active) | growth inhibition ([6]; at 1.2 µM): 99% (active) | growth inhibition ([6]; at 3.7 µM): 102% (active) | growth inhibition ([6]; at 11.0 µM): 100% (active) | growth inhibition ([6]; at 33.0 µM): 100% (active) | growth inhibition ([6]; at 100.0 µM): 100% (active) | growth inhibition [7, 17]: 101% (active) | growth inhibition [7, 18]: 98% (active) | growth inhibition ([8]; at 1.2 µM): 63% | growth inhibition ([8]; at 3.7 µM): 101% (active) | growth inhibition ([8]; at 11.0 µM): 99% (active) | growth inhibition ([8]; at 33.0 µM): 99% (active) | growth inhibition ([8]; at 100.0 µM): 99% (active) | growth inhibition [9, 17]: 73% (active) | growth inhibition [9, 18]: 100% (active) | growth inhibition ([10]; at 1.2 µM): 98% (active) | growth inhibition ([10]; at 3.7 µM): 101% (active) | growth inhibition [10, 17]: 101% (active) | growth inhibition ([10]; at 11.0 µM): 99% (active) | growth inhibition ([10]; at 33.0 µM): 100% (active) | growth inhibition [10, 18]: 98% (active) | growth inhibition ([10]; at 100.0 µM): 99% (active) | growth inhibition ([11]; at 1.2 µM): 76% (active) | growth inhibition ([11]; at 3.7 µM): 101% (active) | growth inhibition ([11]; at 11.0 µM): 99% (active) | growth inhibition ([11]; at 33.0 µM): 99% (active) | growth inhibition ([11]; at 100.0 µM): 99% (active) | growth inhibition ([12]; at 1.2 µM): 96% (active) | growth inhibition ([12]; at 3.7 µM): 101% (active) | growth inhibition ([12]; at 11.0 µM): 100% (active) | growth inhibition ([12]; at 33.0 µM): 97% (active) | growth inhibition ([12]; at 100.0 µM): 99% (active) | growth inhibition ([13]; at 1.2 µM): 92% (active) | growth inhibition ([13]; at 3.7 µM): 102% (active) | growth inhibition ([13]; at 11.0 µM): 99% (active) | growth inhibition ([13]; at 33.0 µM): 99% (active) | growth inhibition ([13]; at 100.0 µM): 99% (active) | growth inhibition [14, 17]: 22% | growth inhibition [14, 18]: 42% | growth inhibition ([14]; at 50.0 µM): 92.7% (active) | growth inhibition ([15]; at 1.2 µM): 85% (active) | growth inhibition ([15]; at 3.7 µM): 99% (active) | growth inhibition ([15]; at 11.0 µM): 99% (active) | growth inhibition ([15]; at 33.0 µM): 93% (active) | growth inhibition ([15]; at 100.0 µM): 99% (active)
